Test results reported in PubChem BioAssay (NCATS).
Records with an inconclusive call do not appear. Entries that show only a call come without a potency. Calls of active or inactive are those of the source. The call rests on the fitted dose curve; in most records, active means well fitted inhibition curve with a large enough effect; inconclusive means small, poorly fitted or top-dose-only effect; inactive means flat fitted curve, though single readings scatter.

What was measured:
Assay in all cases: qHTS profiling for inhibitors of Plasmodium falciparum proliferation (AID 504749); further: nearly all actives have a fitted effect of over 60% in size
Conditions in all cases: P. falciparum in erythrocytes, SYBR Green DNA, 72 h; series mostly up to 28.7 µM
CP247 = tested on: CP247
How it was run: (§1)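 In a 72 h erythrocytic culture (37 C, humidified, 5% CO2) at 2.5% hematocrit and 0.3% starting parasitemia, compounds were tested; SYBR Green I in detergent lysis buffer stained parasite DNA overnight.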

CP250 = tested on: CP250
How it was run: as §1

CP252 = tested on: CP252
How it was run: as §1

CP256 = tested on: CP256
How it was run: as §1

CP260 = tested on: CP260
How it was run: as §1

CP262 = tested on: CP262
How it was run: as §1

CP265 = tested on: CP265
How it was run: as §1

CP266 = tested on: CP266
How it was run: as §1

CP268 = tested on: CP268
How it was run: as §1

CP269 = tested on: CP269
How it was run: as §1
Potency means the concentration at half of the fitted maximal effect.

| SMILES | Potency (CP247) | Potency (CP250) | Potency (CP252) | Potency (CP256) | Potency (CP260) | Potency (CP262) | Potency (CP265) | Potency (CP266) | Potency (CP268) | Potency (CP269) |
| --- | --- | --- | --- | --- | --- | --- | --- | --- | --- | --- |
| CN(C)c1ccc2nc3ccc(=[N+](C)C)cc-3sc2c1 | 0.141 µM (active) | 0.141 µM (active) | 0.0891 µM (active) | 0.0631 µM (active) | 0.0251 µM (active) | 0.019 µM (active) | 0.0891 µM (active) | 0.0757 µM (active) | 0.0379 µM (active) | 0.0849 µM (active) |
| CCCOc1ccc2nc(NC(=O)OC)[nH]c2c1 | inactive | inactive | inactive | inactive | inactive | inactive | inactive | inactive | inactive | inactive |
| CN1C(C(=O)Nc2ccccn2)=C(O)c2sccc2S1(=O)=O | inactive | inactive | inactive | inactive | inactive | inactive | inactive | inactive | inactive | inactive |
| C=CCc1cc(OC)c(O)c(C(=O)NCCO)c1 | inactive | inactive | inactive | inactive | inactive | inactive | inactive | inactive | inactive | inactive |
| Cc1cccc(C)c1OCC(=O)N[C@@H](Cc1ccccc1)[C@@H](O)C[C@H](Cc1ccccc1)NC(=O)[C@H](C(C)C)N1CCCNC1=O | 7.08 µM (active) | 7.08 µM (active) | 4.47 µM (active) | 11.2 µM (active) | 3.98 µM (active) | 9.53 µM (active) | 5.01 µM (active) |  | 9.53 µM (active) | 6.75 µM (active) |
| CC(S)C(=O)NCC(=O)O (configuration not stated) | inactive | inactive | inactive | inactive | inactive | inactive | inactive | inactive | inactive | inactive |
| CCC1=C(C)CN(C(=O)NCCc2ccc(S(=O)(=O)NC(=O)NC3CCC(C)CC3)cc2)C1=O (configuration not stated) | inactive | inactive | inactive | inactive | inactive | inactive | inactive | inactive | inactive | inactive |
| Oc1ccc(OCc2ccccc2)cc1 | inactive | inactive | inactive | inactive | inactive |  | inactive | inactive | inactive | inactive |
| Nc1nc(Cl)nc2c1ncn2[C@H]1C[C@H](O)[C@@H](CO)O1 | inactive | inactive | inactive | inactive | inactive |  | inactive |  |  |  |
| Cc1cc(=O)c2c(O)c3c(O)cc(=O)c4c3c3c(cc(O)c1c23)C(C)(C)C=4O | 1.78 µM (active) | 1.41 µM (active) | 1.26 µM (active) | 1.58 µM (active) | 1.58 µM (active) |  | 1.58 µM (active) |  |  | 2.69 µM (active) |
| C=C(c1ccc(C(=O)O)cc1)c1cc2c(cc1C)C(C)(C)CCC2(C)C | inactive | inactive | inactive | inactive |  | inactive | inactive | inactive | inactive | inactive |
| CNC[C@@H](O)[C@@H](O)[C@H](O)[C@H](O)CO | inactive | inactive | inactive | inactive | inactive | inactive | inactive |  | inactive | inactive |
| COc1ccc(C2(C#N)CCC(C(=O)O)CC2)cc1OC1CCCC1 (configuration not stated) | inactive | inactive | inactive | inactive | inactive | inactive | inactive |  | inactive | inactive |
| CNC[C@H](O)c1ccc(O)c(O)c1 | inactive | inactive | inactive | inactive | inactive | inactive | inactive | inactive | inactive | inactive |
| CC1(C)NC(=O)N(c2ccc([N+](=O)[O-])c(C(F)(F)F)c2)C1=O | inactive | inactive | inactive | inactive | inactive | inactive | inactive | inactive | inactive | inactive |
| O=C(NC(Cc1cc(=O)[nH]c2ccccc12)C(=O)O)c1ccc(Cl)cc1 (configuration not stated) | inactive | inactive | inactive | inactive | inactive | inactive | inactive | inactive | inactive | inactive |
| COc1ccc2cc([C@H](C)C(=O)O)ccc2c1 | inactive | inactive | inactive | inactive |  | inactive | inactive | inactive | inactive | inactive |
| CCC(C)(Oc1ccc(C2(c3ccc(OC(C)(CC)C(=O)O)cc3)CCCCC2)cc1)C(=O)O (configuration not stated) | inactive | inactive | inactive | inactive |  | inactive | inactive | inactive | inactive | inactive |
| Cc1ncc([N+](=O)[O-])n1CC(C)O (configuration not stated) | inactive | inactive | inactive | inactive |  | inactive | inactive | inactive | inactive | inactive |
| O=C(NCCO[N+](=O)[O-])c1cccnc1 | inactive | inactive | inactive | inactive | inactive | inactive | inactive |  | inactive | inactive |
| NNc1nncc2ccccc12 |  |  | inactive |  |  | inactive |  | inactive |  |  |
| Cn1c(NCCN(CCO)CCCc2ccc([N+](=O)[O-])cc2)cc(=O)n(C)c1=O |  | inactive | inactive | inactive | inactive | inactive | inactive | inactive | inactive | inactive |
| O=C(O)c1cn(-c2ccc(F)cc2)c2cc(N3CCNCC3)c(F)cc2c1=O | inactive | inactive |  |  |  |  |  | inactive |  |  |
| CCCCC(CC)COC(=O)C(C#N)=C(c1ccccc1)c1ccccc1 (configuration not stated) |  |  | inactive | 8.91 µM (active) |  | inactive |  |  | inactive | inactive |

| SMILES | Potency (CP247) | Potency (CP250) | Potency (CP252) | Potency (CP256) | Potency (CP260) | Potency (CP262) | Potency (CP265) | Potency (CP266) | Potency (CP268) | Potency (CP269) |
| --- | --- | --- | --- | --- | --- | --- | --- | --- | --- | --- |
| CCC[C@@H]1C[C@@H](C(=O)N[C@@H]([C@H]2O[C@H](SC)[C@H](O)[C@@H](O)[C@H]2O)[C@@H](C)O)N(C)C1 |  | inactive |  | 0.398 µM (active) |  | 2.39 µM (active) |  |  |  |  |
| COC1=C(OC)C(=O)C(CCCCCCCCCCO)=C(C)C1=O |  | inactive | inactive | inactive | inactive | inactive | inactive | inactive | inactive | inactive |
| Cc1cc(=O)oc2cc(O)ccc12 |  |  |  |  |  |  |  | inactive | inactive | inactive |
| CN1CCC(=C2c3ccccc3CCc3sccc32)CC1 |  | inactive |  |  |  | inactive |  |  |  |  |
| Cc1nc(Nc2ncc(C(=O)Nc3c(C)cccc3Cl)s2)cc(N2CCN(CCO)CC2)n1 |  |  |  | inactive | inactive | inactive | inactive |  | inactive |  |
| C[Se]CCC(N)C(=O)O (configuration not stated) | inactive | inactive | inactive |  | inactive | inactive | inactive | inactive | inactive | inactive |
| CN(c1nccc(=O)[nH]1)C1CCN(c2nc3ccccc3n2Cc2ccc(F)cc2)CC1 |  | inactive | inactive | inactive | inactive | inactive | inactive |  | inactive |  |
| C[C@H](Cn1cnc2c(N)ncnc21)OCP(=O)(O)O | inactive | inactive | inactive | inactive |  | inactive | inactive | inactive | inactive | inactive |
| O=C(CS(=O)Cc1ccco1)NCC=CCOc1cc(CN2CCCCC2)ccn1 (configuration not stated) | inactive | inactive | inactive |  | inactive | inactive | inactive | inactive | inactive | inactive |
| CCc1nc(N)nc(N)c1-c1ccc(Cl)cc1 |  | inactive |  | inactive | inactive | inactive | inactive | inactive | inactive | inactive |
| CCCCCCCCOc1ccccc1C(=O)Nc1ccc(C(=O)OCC[N+](C)(CC)CC)cc1 | 10 µM (active) |  |  |  | 7.08 µM (active) | inactive |  |  |  |  |
| O=C(OC1C[C@H]2CC[C@@H](C1)[N+]21CCCC1)C(O)(c1ccccc1)c1ccccc1 (some centres not stated) |  |  |  | 3.55 µM (active) |  | 4.26 µM (active) | 3.98 µM (active) |  |  |  |
| Cc1c(C(=O)NN2CCCCC2)nn(-c2ccc(Cl)cc2Cl)c1-c1ccc(Cl)cc1 | 7.94 µM (active) |  |  | 11.2 µM (active) |  | inactive | 11.2 µM (active) |  |  |  |
| Cc1ccc(NC(=O)c2ccc(CN3CCN(C)CC3)cc2)cc1Nc1nccc(-c2cccnc2)n1 |  |  |  |  |  |  |  |  |  | 15.1 µM (active) |
| CC1=C(C)C(=O)C(C(CCCCCC(=O)O)c2ccccc2)=C(C)C1=O (configuration not stated) | 3.98 µM (active) |  |  | inactive | inactive | inactive | inactive | inactive | inactive | inactive |
| c1ccc2[nH]c(-c3cscn3)nc2c1 |  |  | inactive | inactive | inactive | inactive | inactive | inactive | inactive | inactive |
| CCN(CC)CCOc1ccc(Cc2ccccc2)cc1 |  | inactive | inactive | inactive |  | inactive | inactive | inactive | inactive | inactive |
| CC[C@]1(O)C[C@H]2CN(CCc3c([nH]c4ccccc34)[C@@](C(=O)OC)(c3cc4c(cc3OC)N(C=O)[C@H]3[C@@](O)(C(=O)OC)[C@H](OC(C)=O)[C@]5(CC)C=CCN6CC[C@]43[C@@H]65)C2)C1 |  | 3.55 µM (active) | 3.55 µM (active) | 2.24 µM (active) | 0.0794 µM (active) |  |  |  |  |  |
| Cc1cc(C2CCCCC2)n(O)c(=O)c1 |  |  | 3.55 µM (active) |  |  |  |  |  |  | 5.73 µM (active) |
| COCCCOc1ccnc(CS(=O)c2nc3ccccc3[nH]2)c1C (configuration not stated) |  | inactive | inactive | inactive |  | inactive | inactive | inactive | inactive |  |
| CN(C)CCc1c[nH]c2ccc(Cn3cncn3)cc12 | inactive |  | inactive | inactive | inactive | inactive | inactive | inactive | inactive | inactive |
| O=c1oc2cc(O)ccc2s1 | inactive |  | inactive | inactive | inactive | inactive | inactive | inactive | inactive | inactive |
| CC(C)c1ccc2oc3nc(N)c(C(=O)O)cc3c(=O)c2c1 | 5.62 µM (active) |  |  | inactive |  | inactive | inactive |  | inactive | inactive |
| O=C1CCc2ccc(OCCCCN3CCN(c4cccc(Cl)c4Cl)CC3)cc2N1 |  |  |  | inactive | 11.2 µM (active) | inactive | inactive | inactive | inactive | inactive |
